# Bioassay records (PubChem)
# TrxR1 inh – inhibitors of rat thioredoxin reductase 1. O89049. recombinant rTrxR1, NADPH fluorescence consumption, selenite substrate. Potency, µM (top dose mostly 114 µM), for the others: at the top dose activity change, negative = inhibition, most hits filed as inhibitors. 390,000 compounds, 1% hits. AID 588453; also: potency is read from the fitted curve at half-maximal effect; nearly all actives have a fitted effect of over 65% in size
#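 Rat TrxR1 (90 nM in the dispensed reagent) was pre-reduced with 400 uM NADPH for 5 min at room temperature, then incubated with compound for 15 min. After 400 uM selenite was added, NADPH fluorescence (Ex 340/Em 450 nm) was followed for 8 min.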
# PI4K2A block – inhibitors of human PI4K2A; Q9BTU6; purified PI4K2A, ADP-Glo luminescence, 1 h; stronger effect = lower value; activity change, negative = inhibition, % at 76.9 µM; 420,000 compounds, 0.13% hits; in the data active = activity change below about -50%; inconclusive = mostly about -30% to -49%;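 also: -100% = wells without enzyme as full effect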
#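 In this quantitative HTS, ADP production by PI4K2A was quantified luminescently after 1 h at ambient temperature; 100 microM adenosine served as plate-quality control.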
# a7 integrin act – activates integrin-mediated alleviation for muscular dystrophy; alpha7betagal myoblasts, beta-gal FDG fluorescence, 48 h; Potency, µM (doses to about 38.3 µM), for the others: at the top dose activation, hits mostly activators; 350,000 compounds, 0.064% hits;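 also: potency is read from the fitted curve at half-maximal effect; 100% = response of the positive control SU9516; nearly all actives have a fitted effect of over 60% in size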
#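 alpha7betagal+/- myoblasts (passage 13, 250/well) treated 48 h at 37C with compounds at 1:260 dilution of DMSO stock. Lysed, then beta-galactosidase activity read as FDG fluorescence (ex 480/em 540) after 30 min, with pre-read for autofluorescence.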
# TrxR1 substrate – substrates of rat thioredoxin reductase 1. purified TrxR1 substrate turnover, NADPH consumption readout. Potency, µM (top dose mostly 114 µM), inactives show at the highest dose activity change, negative = substrate turnover. 390,000 compounds, 0.01% hits. AID 588456; also: potency is read from the fitted curve at half-maximal effect; nearly all actives have a fitted effect of over 50% in size
#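 Rat TrxR1, dispensed at 90 nM, was prereduced with 400 uM NADPH (final) for 5 min at ~22 deg C, then incubated with compound 15 min before 400 uM selenite. A first-read NADPH fluorescence drop versus no-compound background flagged substrates.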
# LDHA block – inhibitors of human lactate dehydrogenase A | P00338 | purified LDHA, NADH/diaphorase-resazurin fluorescence; stronger effect = lower value | activity change, % (values are at about 110 or 230 µM) | 480,000 compounds, 0.15% hits | AID 1347041; in the data active = activity change below about -30%; inconclusive = mostly about -25% to -30%;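 also: plate controls were DMSO wells for no effect and wells without enzyme for full effect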
#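 LDH5 2 nM; NADH 0.06 mM, pyruvate 0.2 mM; 200 mM Tris pH 7.4, EDTA, Tween-20; 5 min RT. Detection: diaphorase 0.133 mg/mL + resazurin 37 µM, fluorescence ex540/em590 at 0 and 20 min; normalized to enzyme-free and DMSO wells.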
# GALK inhibitor – galactokinase (human) inhibition. P51570. Purified GALK, Kinase-Glo residual ATP luminescence. Potency, µM (titrated, usually from 57.5 µM), for inactives: at the highest dose activity change, negative = inhibition, most hits filed as inhibitors. 270,000 compounds, 0.007% hits. AID 1868; also: potency is read from the fitted curve at half-maximal effect
# Target sequence (P51570 whole entry, looked up): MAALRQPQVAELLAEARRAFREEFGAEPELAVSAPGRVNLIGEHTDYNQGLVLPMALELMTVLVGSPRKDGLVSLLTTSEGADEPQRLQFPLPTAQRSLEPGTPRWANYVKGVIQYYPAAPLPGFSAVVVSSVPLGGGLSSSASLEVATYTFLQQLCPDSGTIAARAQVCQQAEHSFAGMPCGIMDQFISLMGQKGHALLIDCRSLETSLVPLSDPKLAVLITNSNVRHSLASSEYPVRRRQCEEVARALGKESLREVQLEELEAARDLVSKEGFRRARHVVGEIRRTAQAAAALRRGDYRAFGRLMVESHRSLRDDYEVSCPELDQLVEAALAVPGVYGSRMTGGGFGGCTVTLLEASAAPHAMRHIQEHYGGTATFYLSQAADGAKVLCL
#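 GALK at 5 nM final was combined with compound, 35 uM ATP and 100 uM galactose in HEPES pH8.0 with MgCl2 and DTT. The reaction ran one hour at room temperature before luminescent ATP detection.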
# The depositor's hits bear a star; ? = inconclusive; nt = not tested or not shown; ! = a repeat was not active; [ ] = another dose, or the depositor's remark. This is a sample that favours compounds with a hit; in the whole collection about 1.1% have one here. Unless noted, calls follow the shape of the dose curve; as a rule, active = well fitted curve in the direction sought with a large enough effect; inconclusive = small, poorly fitted or top-dose-only effect, or another doubt; inactive = no such curve, though single readings can be large; an effect the other way counts as inactive or inconclusive. Unless noted, % is scaled to controls: 0 for no effect and ±100 for the full control effect.
SMILES,TrxR1 inh,PI4K2A block,a7 integrin act,TrxR1 substrate,LDHA block,GALK inhibitor
O=C(COc1ccc2nc3n(c(=O)c2c1)CCCCC3)NC1CC1,nt,nt,nt,nt,0.0,nt
Cc1ccccc1Nc1nc(N)nc(COc2ccccc2C(=O)NCc2ccccc2)n1,nt,nt,nt,nt,1.7,nt
CCN(CC)c1ccc(C(=C2C=CC(=[N+](CC)CC)C=C2)c2ccc(N(CC)CC)cc2)cc1,?,-70.7*,?,3.4%,4.4,nt
O=C(Cn1nnc(-c2ccc(Cl)cc2)n1)NC1CCS(=O)(=O)C1 (stereo unspecified),-6.1%,-2.4,-21.8%,-2.4%,-7.5,nt
COc1cc2c(cc1OC)CN(CCOc1ccc(Br)cc1)CC2,15.2%,4.4,-13.1%,-3.5%,-1.7,1.4%
O=C(Nc1ccc2c(c1)OCO2)c1ccccn1,-18.2%,-14.0,-4.4%,-4.6%,0.6,nt
CCOC(=O)/C(=C\c1cn(C)c2ccccc12)[N+](=O)[O-],17.8µM*,0.7,-1.2%,-13.3%,0.9,-4.3%
Cc1cc(C)cc(-n2cccc2)c1,nt,nt,nt,nt,1.3,nt
S=c1nc[nH]c2c1cnn2-c1ccccc1,2.6%,-1.5,-3.9%,3.6%,-8.5,-2.2%
O=C(O)/C=C/C(=O)c1ccc(O)cc1,17.8µM*,-11.0,18.6%,-5.8%,-4.7,-1.5%
COc1ccc(-c2cc(C(F)(F)F)nc(S(C)(=O)=O)n2)cc1,10µM*,5.4,-68.2%,6.3%,-9.0,-1.5%
Cc1ccc(NC(=O)CC23CC4CC(CC(C4)C2)C3)cc1,nt,nt,nt,nt,3.7,nt
COc1ccc(-n2cccc2C=O)cc1,-13.6%,1.2,29.4%,-12.1%,-5.7,0.0%
CC=C1COC(C(=O)NCCOCCO)(C(F)(F)F)C=C1C=C(C)C (stereo unspecified),3.55µM*,nt,nt,5.3%,nt,nt
COc1cccc(NC(=O)CN(C)CC(=O)c2c(C)[nH]c3ccccc23)c1,79.4µM*,1.0,-35.1%,-2.0%,-7.5,nt
CCCS(=O)(=O)c1nnnn1-c1cccc(OC)c1,3.55µM*,61.1,-55.3%,9.8%,-5.7,-1.0%
CC(=O)C1=C(C)OC2(O)c3ccccc3C(=O)C12O (stereo unspecified),6.3%,-53.8*,21.5%,-5.1%,2.8,-1.7%
O=[N+]([O-])c1ccc(O/N=[N+](\[O-])N2CCCCC2)c([N+](=O)[O-])c1,22.4µM*,nt,nt,-10.9%,5.0,nt
CCCOC(=O)c1cn(C)nc1S(=O)(=O)N1CCSCC1,nt,nt,nt,nt,-1.8,nt
Cc1nn(-c2ccccc2)c(C)c1C(=O)OCC(=O)NCc1ccco1,56.2µM*,-3.0,-30.7%,3.8%,2.2,1.3%
Cc1onc(-c2ccccc2Cl)c1C(=O)Nc1sc2c(c1C#N)CCC2,-4.0%,-7.2,-15.5%,-1.7%,0.0,0.8%
COc1cc(Cl)cc(CN2CCC(CCC(=O)NC3CC3)CC2)c1OC,24.1%,-0.6,7.08µM*,-2.1%,-6.8,5.6%
CCSC1=C(C#N)C(c2ccccc2OC)CC(=O)N1 (stereo unspecified),-8.7%,-65.2*,-14.7%,-6.1%,-2.4,0.6%
Cc1c(C(=O)N2CCC(C(=O)Nc3ccc4c(c3)OCO4)CC2)oc2ccc(F)cc12,nt,nt,nt,nt,-6.2,nt
COc1ccc(C2C(C#N)=C(N)N(c3cccnc3)C3=C2C(=O)CC(C)(C)C3)cc1OC (stereo unspecified),17.8µM*,2.0,-48.5%,-5.5%,8.1,nt
CC(=O)Nc1ccc(NC(=O)c2nc(S(=O)(=O)Cc3ccc(F)cc3)ncc2Cl)cc1,1.26µM*,?,nt,-1.7%,3.3,nt
O=C(NCCNc1ncccn1)NCc1ccccc1,nt,nt,nt,nt,9.2,nt
CN(C)CCCN(C(=O)c1ccc([N+](=O)[O-])o1)c1nc2cc3c(cc2s1)OCO3,50.1µM*,-8.1,-44.5%,-6.6%,3.4,-1.4%
COC(=O)c1nn(-c2ccc3c(c2)CCN3C(C)=O)cc1O,61.7%,-85.2*,4.4%,487.1%,-3.6,13.2%
CN(C)C(=O)CN1CCN(C(C(=O)O)c2cn(C)c3cc(C(=O)O)ccc23)CC1 (stereo unspecified),nt,nt,nt,nt,-0.5,nt
